Some targets named below: dAsCas12a Ultra (Acidaminococcus sp., UniProt U2UMQ6 1-1307, M537R;F870L;D908A;E993A;D1235A); dAsCas12a E174R (Acidaminococcus sp., UniProt U2UMQ6 1-1307, E174R;D908A;E993A;D1235A); dAsCas12a S542R (Acidaminococcus sp., UniProt U2UMQ6 1-1307, S542R;D908A;E993A;D1235A); d-enCas12a (Acidaminococcus sp., UniProt U2UMQ6 1-1307, E174R;S542R;K548R;D908A;E993A;D1235A); d-enCas12a-Ultra (Acidaminococcus sp., UniProt U2UMQ6 1-1307, E174R;S542R;K548R;M537R;F870L;D908A;E993A;D1235A).

What all share (assay): Spec-seq (native PAGE EMSA with sequencing of bound and unbound); 25 mM Tris-HCl pH 7.4, 150 mM KCl, 5 mM MgCl2, 10% glycerol, 1 mM DTT, 40 ng/uL salmon sperm DNA; 400 nM Cas12a, 480 nM crRNA, 50 nM library, 37 C 1 h; native PAGE at room temperature; high values mean tight binding
Holding throughout (conditions): protein: recombinant

B1: GGTA (dsDNA)
DNA 1: GCTATCTAGTGCTCAGTACGCACTGGGTAAGGAAACTTCTGGCAGGACCAGGTCATGAGATCGGAAGAGCACACGTCTGAACTCCAGTCA
DNA 2: TGACTGGAGTTCAGACGTGTGCTCTTCCGATCTCATGACCTGGTCCTGCCAGAAGTTTCCTTACCCAGTGCGTACTGAGCACTAGATAGC
RNA: AAUUUCUACUCUUGUAGAUAGGAAACUUCUGGCAGGACC
As for B1, the binding signal was -7.78 lnKA with dAsCas12a Ultra; -8.41 lnKA with dAsCas12a E174R; -7.66 lnKA with dAsCas12a S542R; -3.21 lnKA with d-enCas12a; -0.816 lnKA with d-enCas12a-Ultra.

B2: GTGA (dsDNA)
DNA 1: GCTATCTAGTGCTCAGTACGCACTGGTGAAGGAAACTTCTGGCAGGACCAGGTCATGAGATCGGAAGAGCACACGTCTGAACTCCAGTCA
DNA 2: TGACTGGAGTTCAGACGTGTGCTCTTCCGATCTCATGACCTGGTCCTGCCAGAAGTTTCCTTCACCAGTGCGTACTGAGCACTAGATAGC
RNA: AAUUUCUACUCUUGUAGAUAGGAAACUUCUGGCAGGACC
Regarding B2, the binding signal in the test with dAsCas12a Ultra was -7.93 lnKA; with dAsCas12a E174R, -8.87 lnKA; with dAsCas12a S542R, -7.67 lnKA; in the test with d-enCas12a, -5.45 lnKA; with d-enCas12a-Ultra, -3.14 lnKA.

B3: TAAA (dsDNA)
DNA 1: GCTATCTAGTGCTCAGTACGCACTGTAAAAGGAAACTTCTGGCAGGACCAGGTCATGAGATCGGAAGAGCACACGTCTGAACTCCAGTCA
DNA 2: TGACTGGAGTTCAGACGTGTGCTCTTCCGATCTCATGACCTGGTCCTGCCAGAAGTTTCCTTTTACAGTGCGTACTGAGCACTAGATAGC
RNA: AAUUUCUACUCUUGUAGAUAGGAAACUUCUGGCAGGACC
In the case of B3, the binding signal with dAsCas12a Ultra was -8.83 lnKA; with dAsCas12a S542R it was -8.25 lnKA; with d-enCas12a, -5.38 lnKA; with d-enCas12a-Ultra it was -3.04 lnKA.

B4: GGTT (dsDNA)
DNA 1: GCTATCTAGTGCTCAGTACGCACTGGGTTAGGAAACTTCTGGCAGGACCAGGTCATGAGATCGGAAGAGCACACGTCTGAACTCCAGTCA
DNA 2: TGACTGGAGTTCAGACGTGTGCTCTTCCGATCTCATGACCTGGTCCTGCCAGAAGTTTCCTAACCCAGTGCGTACTGAGCACTAGATAGC
RNA: AAUUUCUACUCUUGUAGAUAGGAAACUUCUGGCAGGACC
On to B4, for which the binding signal with dAsCas12a Ultra is -8.59 lnKA; with dAsCas12a E174R, -8.64 lnKA; with dAsCas12a S542R it was -8.19 lnKA; with d-enCas12a, -5.45 lnKA; in the test with d-enCas12a-Ultra, -2.7 lnKA.

B5: GTGT (dsDNA)
DNA 1: GCTATCTAGTGCTCAGTACGCACTGGTGTAGGAAACTTCTGGCAGGACCAGGTCATGAGATCGGAAGAGCACACGTCTGAACTCCAGTCA
DNA 2: TGACTGGAGTTCAGACGTGTGCTCTTCCGATCTCATGACCTGGTCCTGCCAGAAGTTTCCTACACCAGTGCGTACTGAGCACTAGATAGC
RNA: AAUUUCUACUCUUGUAGAUAGGAAACUUCUGGCAGGACC
As to B5, the binding signal is -8.66 lnKA with dAsCas12a Ultra; -8.98 lnKA in the test with dAsCas12a E174R; -8.04 lnKA with dAsCas12a S542R; -5.78 lnKA with d-enCas12a; -3.14 lnKA in the test with d-enCas12a-Ultra.

B6: TAGA (dsDNA)
DNA 1: GCTATCTAGTGCTCAGTACGCACTGTAGAAGGAAACTTCTGGCAGGACCAGGTCATGAGATCGGAAGAGCACACGTCTGAACTCCAGTCA
DNA 2: TGACTGGAGTTCAGACGTGTGCTCTTCCGATCTCATGACCTGGTCCTGCCAGAAGTTTCCTTCTACAGTGCGTACTGAGCACTAGATAGC
RNA: AAUUUCUACUCUUGUAGAUAGGAAACUUCUGGCAGGACC
Take B6: the binding signal with dAsCas12a Ultra was -8.98 lnKA; with dAsCas12a S542R, -8.65 lnKA; with d-enCas12a, -5.31 lnKA; in the test with d-enCas12a-Ultra it was -3.33 lnKA.

B7: GGTC (dsDNA)
DNA 1: GCTATCTAGTGCTCAGTACGCACTGGGTCAGGAAACTTCTGGCAGGACCAGGTCATGAGATCGGAAGAGCACACGTCTGAACTCCAGTCA
DNA 2: TGACTGGAGTTCAGACGTGTGCTCTTCCGATCTCATGACCTGGTCCTGCCAGAAGTTTCCTGACCCAGTGCGTACTGAGCACTAGATAGC
RNA: AAUUUCUACUCUUGUAGAUAGGAAACUUCUGGCAGGACC
For the molecule B7, the binding signal in the test with dAsCas12a Ultra is -8.4 lnKA; with dAsCas12a E174R, -8.96 lnKA; with dAsCas12a S542R, -8.74 lnKA; with d-enCas12a it was -3.44 lnKA; in the test with d-enCas12a-Ultra, -0.971 lnKA.

B8: GTCT (dsDNA)
DNA 1: GCTATCTAGTGCTCAGTACGCACTGGTCTAGGAAACTTCTGGCAGGACCAGGTCATGAGATCGGAAGAGCACACGTCTGAACTCCAGTCA
DNA 2: TGACTGGAGTTCAGACGTGTGCTCTTCCGATCTCATGACCTGGTCCTGCCAGAAGTTTCCTAGACCAGTGCGTACTGAGCACTAGATAGC
RNA: AAUUUCUACUCUUGUAGAUAGGAAACUUCUGGCAGGACC
With B8, the binding signal with dAsCas12a Ultra is -8.79 lnKA; in the test with dAsCas12a E174R, -8.88 lnKA; with dAsCas12a S542R it was -7.55 lnKA; with d-enCas12a, -4.02 lnKA; with d-enCas12a-Ultra, -0.927 lnKA.
